KCNQ2 inh – rat KCNQ2 potassium channel inhibitors, primary screen, cell-based, CHO-K1, FluxOR thallium flux, B-score. Potassium voltage-gated channel subfamily KQT member 2 (Rattus norvegicus), O88943. 20 min; active compounds read low. B-score at 10 µM. 310,000 tested, 1.1% active;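 active = fluorescence ratio B-score at most minus 3 library SDs, with starting brightness B-score within 2 library SDs, cut at about -5.5 in these data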
KCNQ2 enhance – potentiators of rat KCNQ2 potassium channel; Potassium voltage-gated channel subfamily KQT member 2 (Rattus norvegicus), O88943; CHO-K1 KCNQ2, FluxOR thallium flux fluorescence; active compounds read high; B-score at 10 µM; 310,000 tested, 0.54% active; AID 2239, 2010;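 active = fluorescence ratio B-score at least 3 SD of library B-scores, with initial fluorescence B-score within 3 of them, cut at about 5.3 in these data; same plate scores as AID 2156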;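 also: B-score of peak minus minimum over baseline fluorescence ratio after K+ and Tl+ stimulus; positive B-score means potentiation of KCNQ2 with more thallium influx and brighter signal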
Kir21 confirm – mouse Kir2.1 channel blockers, retest, confirmation, cell-based, FluxOR thallium flux, duplicate; shares compounds with KCNQ2 enhance; Kir2.1-expressing cells, FluxOR thallium flux fluorescence; active compounds read low; Tl flux remaining, % of negative control (active compounds read low), % at 10 µM; 2,300 tested, 41% active; AID 2032, 2009;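 active = Primary-screen hit whose thallium flux fell at least 3 control SD below untreated wells in both duplicates, with normal baseline fluorescence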
Target sequence (P35561 whole entry, looked up): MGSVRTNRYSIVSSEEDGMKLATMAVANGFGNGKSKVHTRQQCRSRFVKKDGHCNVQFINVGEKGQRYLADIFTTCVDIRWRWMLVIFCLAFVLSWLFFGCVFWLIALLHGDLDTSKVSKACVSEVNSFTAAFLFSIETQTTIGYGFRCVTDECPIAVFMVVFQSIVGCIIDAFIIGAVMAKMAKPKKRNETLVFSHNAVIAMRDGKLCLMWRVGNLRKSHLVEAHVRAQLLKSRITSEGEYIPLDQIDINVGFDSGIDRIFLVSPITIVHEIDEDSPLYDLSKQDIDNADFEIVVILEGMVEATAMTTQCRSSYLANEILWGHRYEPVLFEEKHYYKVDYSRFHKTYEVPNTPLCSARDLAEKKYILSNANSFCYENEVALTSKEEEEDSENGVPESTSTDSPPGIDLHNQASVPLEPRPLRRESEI
HEK293 Tl flux – counter-screen for Kir2.1 inhibitors: effect in parental HEK293 cells; FluxOR thallium flux fluorescence; 0% = unstimulated blank wells; FluxOR signal as % of negative control (100 = no effect), % at 10 µM; AID 2105; shares compounds with KCNQ2 enhance; 2,300 tested, 19% active;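 active = dye signal at least 3 control SD above or below untreated wells in both duplicates, raw fluorescence within 3, either direction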;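 also: percent is based on the flux ratio of peak minus minimum fluorescence over baseline F0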
CHO-K1 Tl ctr – nonspecific thallium flux increase in parental CHO-K1, confirmation, counter-screen for KCNQ2 potentiator project, cell-based, FluxOR thallium flux, duplicate | shares compounds with KCNQ2 enhance | parental CHO-K1 cells, FluxOR thallium flux fluorescence; zero = vehicle mean+3SD, 100% = vehicle-minus-blank window | activity increase over 3SD of controls, % at 10 µM | 1,200 tested, 43% active | AID 2282, 2010;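 active = signal rise of at least 3 SD above the untreated control mean, in both duplicate wells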;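 also: counter screen of KCNQ2 potentiator hits so any rise reflects channel-independent effects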
KCNQ1 sel pot – human KCNQ1 channel potentiation off-target, confirmation, selectivity assay for KCNQ2 potentiator project, cell-based, CHO, FluxOR thallium flux; shares compounds with KCNQ2 enhance; CHO KCNQ1 stable, FluxOR thallium flux fluorescence; beyond 3SD, as % of vehicle-control signal; activation over 3SD threshold, % at 10 µM; 1,200 tested, 28% active;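 active = fluorescence ratio rise of at least 3 SD of vehicle wells above their mean, in both replicate wells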
KCNQ2 pot confirm – rat KCNQ2 channel potentiators, confirmation, cell-based, CHO, FluxOR thallium flux, duplicate; shares compounds with KCNQ2 enhance; CHO-KCNQ2 cells, FluxOR thallium flux fluorescence; potentiation, less the hit threshold, % at 10 µM; 1,200 tested, 68% active; AID 2287, 2010;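 active = fluorescence ratio rising 3 SD or more over the vehicle control mean in both replicates, plus primary screen hit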;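 also: peak minus minimum thallium fluorescence divided by baseline after K/Tl stimulus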
Kir21 spec – mouse Kir2.1 channel activation off-target, confirmation, selectivity assay for KCNQ2 potentiator project, cell-based, HEK293, FluxOR thallium flux; shares compounds with KCNQ2 enhance; HEK293 Kir2.1, FluxOR thallium flux fluorescence; activity over 3SD threshold, % at 10 µM; 1,200 tested, 2% active; AID 2345, 2010;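 active = fluorescence ratio rise of at least 3 SD above the vehicle-control mean, seen in both replicates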
KCNQ2 W236L pot – potentiators of retigabine-insensitive KCNQ2 W236L, mechanism study for KCNQ2 potentiator project, cell-based, rat KCNQ2 W236L, CHO, automated patch clamp; shares compounds with KCNQ2 enhance; automated patch clamp current; current increase over 3SD of negative controls (%), active compounds read high, % at 25 µM; 940 tested, 10% active;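 active = current increase at least 3 SD of the untreated controls above them in both duplicate recordings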
Hits are given with their value; n = inactive; x = not tested or not shown. This is a sample that favours compounds with a hit; in the whole collection about 1.6% have one here.

SMILES	KCNQ2 inh	KCNQ2 enhance	Kir21 confirm	HEK293 Tl flux	others
COc1cccc(CC(NC(C)=O)C(=O)NC2CCN(S(=O)(=O)c3ccc(F)cc3)CC2)c1OC (stereo not given)	n	x	x	x
COc1ccccc1Nc1nc(N)nc(CN2CCN(c3ccccc3F)CC2)n1	n	n	x	x
CCc1ccc(S(=O)(=O)NCCOc2cccc3cccnc23)cc1	n	x	70%	n
CN(C)CCNc1ncnc2c1sc1nc(N3CCCC3)c3c(c12)CC(C)(C)OC3	n	n	x	x
COc1ccc(-c2cc(C)no2)cc1S(=O)(=O)NCCc1ccco1	n	n	x	x
COc1ccc(N2CCN(C(CNC(=O)C(=O)NC3CCCC3)c3ccco3)CC2)cc1 (stereo not given)	n	n	x	x
CC(C)(C)c1ccc(C(=O)NC(=S)N2CCCCCC2)cc1	n	8.8	n	268%	CHO-K1 Tl ctr=n;KCNQ1 sel pot=37;KCNQ2 pot confirm=0.7;Kir21 spec=n;KCNQ2 W236L pot=4.9%
Oc1c(Cl)cc(Cl)cc1/C=N/NC(=S)NC1CC2C=CC1C2 (stereo not given)	n	7.2	n	n	CHO-K1 Tl ctr=n;KCNQ1 sel pot=70;KCNQ2 pot confirm=n;Kir21 spec=n
Cc1sc2cc3c(c(C(=O)c4ccccc4)[n+]2c1C)-c1cccc2cccc-3c12	-8.22	n	27.0%	63.5%
COCCCNC(=O)CNC(=S)N(Cc1ccccc1F)C1CCCCC1	n	x	x	x
CC(=O)N1CCN(CC(=O)Nc2c(Cl)ccc(C)c2Cl)CC1	n	n	x	x
Cc1ccccc1C(=O)N1CCCC(N2CCN(Cc3ccc4c(c3)OCO4)CC2)C1 (stereo not given)	n	n	x	x
CCN(CC)CCCNC(=O)CSc1nc(C)cc(C)n1	n	x	x	x
Cc1ccc(N/C=C/C(=O)c2cccs2)cc1C	n	x	x	x
CC(C)=CCc1cc(-c2oc3cc(O)cc(O)c3c(=O)c2O)ccc1O	n	n	x	x
CC(C)c1ccc(OCC(O)CNC(C)c2ccccc2)cc1 (stereo not given)	n	n	28%	n
CCOc1cccc(CNCCO)c1OCc1ccc(Cl)cc1	n	n	x	x
CCO[C@H]1OC(C(=O)NCc2ccccc2)=C[C@@H](c2cn(C(C)=O)c3ccccc23)[C@@H]1CCCO	n	n	x	x
C/C(=C/CCC(C)[C@H]1CC[C@@]2(C)C3=C(CC[C@]12C)[C@@]1(C)CCC(=O)C(C)(C)[C@@H]1CC3)C(=O)O (stereo not given in full)	n	21.4	n	n	CHO-K1 Tl ctr=1.4;KCNQ1 sel pot=n;KCNQ2 pot confirm=n;Kir21 spec=n
CCCCn1nnc(NC(=O)CC23CC4CC(CC(C4)C2)C3)n1	n	20	n	n	CHO-K1 Tl ctr=10;KCNQ1 sel pot=n;KCNQ2 pot confirm=59;Kir21 spec=n;KCNQ2 W236L pot=n
Cc1csc(NC(=O)CSc2nc(C(C)C)nc3ccccc23)n1	n	6.23	x	x	CHO-K1 Tl ctr=17.5;KCNQ1 sel pot=n;KCNQ2 pot confirm=1.0;Kir21 spec=n;KCNQ2 W236L pot=n
CC(C)CCNC(=O)NC(=O)CSc1ncccn1	n	x	x	x
Cc1nc(-c2ccccn2)nc(N(C)c2ccccc2)c1Cl	n	n	x	x
CN(Cc1c(F)cccc1Cl)C(=O)CNC(=O)c1sc2ccccc2c1Cl	n	x	x	x
O=C(COC(=O)c1cc(S(=O)(=O)N2CCCCC2)ccc1N1CCOCC1)c1ccccc1	n	x	x	x

Compound activity as filed in PubChem BioAssay.
